# What was measured:
# HCI01 = cells of a triple-negative basal-like breast cancer xenograft; experiment: cell viability of combination (% of vehicle); higher = less cytotoxic; conditions: 1 µM; 72 h; partner dose: 10 nM
# Description: (§1)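 PDX cells were treated for 72 h with each drug at 1 µM plus carfilzomib (10 nM; 100 nM for WHIM2). Luciferase viability is expressed as percent of vehicle.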
# UCD52 = cells of a triple-negative basal-like breast cancer xenograft; experiment: as above; conditions: 1 µM; 72 h; partner dose: 10 nM
# Description: as §1
Compound,cell viability of combination (HCI01),cell viability of combination (UCD52)
CCN(CC)CCNC(=O)c1c(C)[nH]c(C=C2C(=O)Nc3ccc(F)cc32)c1C.O=C(O)CC(O)C(=O)O [Sunitinib malate] + CC(C)C[C@H](NC(=O)[C@H](CCc1ccccc1)NC(=O)CN1CCOCC1)C(=O)N[C@@H](Cc1ccccc1)C(=O)N[C@@H](CC(C)C)C(=O)[C@@]1(C)CO1 [Carfilzomib],67.2,61.5
CCCCCOc1ccc(-c2ccc(-c3ccc(C(=O)N[C@H]4C[C@@H](O)[C@@H](O)NC(=O)[C@@H]5[C@@H](O)[C@@H](C)CN5C(=O)[C@H]([C@@H](C)O)NC(=O)[C@H]([C@H](O)[C@@H](O)c5ccc(O)cc5)NC(=O)[C@@H]5C[C@@H](O)CN5C(=O)[C@H]([C@@H](C)O)NC4=O)cc3)cc2)cc1 [Anidulafungin] + CC(C)C[C@H](NC(=O)[C@H](CCc1ccccc1)NC(=O)CN1CCOCC1)C(=O)N[C@@H](Cc1ccccc1)C(=O)N[C@@H](CC(C)C)C(=O)[C@@]1(C)CO1 [Carfilzomib],73.7,60
CC(NCCCc1cccc(C(F)(F)F)c1)c1cccc2ccccc12 (stereo not drawn) [Cinacalcet] + CC(C)C[C@H](NC(=O)[C@H](CCc1ccccc1)NC(=O)CN1CCOCC1)C(=O)N[C@@H](Cc1ccccc1)C(=O)N[C@@H](CC(C)C)C(=O)[C@@]1(C)CO1 [Carfilzomib],82.4,56.1
CCOc1cc2ncc(C#N)c(Nc3ccc(OCc4ccccn4)c(Cl)c3)c2cc1NC(=O)C=CCN(C)C [Neratinib (HKI-272)] + CC(C)C[C@H](NC(=O)[C@H](CCc1ccccc1)NC(=O)CN1CCOCC1)C(=O)N[C@@H](Cc1ccccc1)C(=O)N[C@@H](CC(C)C)C(=O)[C@@]1(C)CO1 [Carfilzomib],87.8,48.7
COC1=C(OC)C(=O)C(CCCCCCCCCCO)=C(C)C1=O [Idebenone] + CC(C)C[C@H](NC(=O)[C@H](CCc1ccccc1)NC(=O)CN1CCOCC1)C(=O)N[C@@H](Cc1ccccc1)C(=O)N[C@@H](CC(C)C)C(=O)[C@@]1(C)CO1 [Carfilzomib],82.8,62
COc1cc(C(=O)O)ccc1NC(=O)C1NC(CC(C)(C)C)C(C#N)(c2ccc(Cl)cc2F)C1c1cccc(Cl)c1F (stereo not drawn) + CC(C)C[C@H](NC(=O)[C@H](CCc1ccccc1)NC(=O)CN1CCOCC1)C(=O)N[C@@H](Cc1ccccc1)C(=O)N[C@@H](CC(C)C)C(=O)[C@@]1(C)CO1 [Carfilzomib],79.1,62.7
Cl.Fc1ccc(C2CCNCC2COc2ccc3c(c2)OCO3)cc1 (stereo not drawn) [Paroxetine HCl] + CC(C)C[C@H](NC(=O)[C@H](CCc1ccccc1)NC(=O)CN1CCOCC1)C(=O)N[C@@H](Cc1ccccc1)C(=O)N[C@@H](CC(C)C)C(=O)[C@@]1(C)CO1 [Carfilzomib],90.8,54.7
CO[C@H]1/C=C/O[C@@]2(C)Oc3c(C)c(O)c4c(O)c(c(/C=N/N5CCN(C6CCCC6)CC5)c(O)c4c3C2=O)NC(=O)/C(C)=C\C=C\[C@H](C)[C@H](O)[C@@H](C)[C@@H](O)[C@@H](C)[C@H](OC(C)=O)[C@@H]1C [Rifapentine] + CC(C)C[C@H](NC(=O)[C@H](CCc1ccccc1)NC(=O)CN1CCOCC1)C(=O)N[C@@H](Cc1ccccc1)C(=O)N[C@@H](CC(C)C)C(=O)[C@@]1(C)CO1 [Carfilzomib],78.8,58.6
CCN(CC)CCCC(C)Nc1ccnc2cc(Cl)ccc12.O=P(O)(O)O.O=P(O)(O)O (stereo not drawn) [Chloroquine diphosphate] + CC(C)C[C@H](NC(=O)[C@H](CCc1ccccc1)NC(=O)CN1CCOCC1)C(=O)N[C@@H](Cc1ccccc1)C(=O)N[C@@H](CC(C)C)C(=O)[C@@]1(C)CO1 [Carfilzomib],64,52.9
